Over roughly 25,000 sequences, “ln(normalized median fluorescence intensity)” has its median near 6.7; the highest 2% begin near 10. What follows is part of a selection rich in the highest values, with near analogues and random picks from the rest.
system: PfHDP1 homeodomain (GST-tagged); assay: gcPBM binding intensity (ln(normalized median fluorescence intensity)); higher = stronger DNA binding
In short: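 GST-fused DNA-binding domains of P. falciparum, expressed in E. coli, were applied at about 25 μg on average for 1 h to an Agilent 4 × 180k array of primer-extended double-stranded 36-bp intergenic genomic probes and negative controls. Binding intensity is the highest Masliner-normalised natural-log median intensity across replicate spots of either probe orientation, measured with Alexa488 anti-GST antibody and a 488 nm scan.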

Sequence	gcPBM binding intensity (ln)
CTATATATTTTTCATTGTACACAAATTAAAGAAAAA [XGTACX_site8385]	6.61
CTTTTAAATTATTTTTGTACATAATTATATATATAT [XGTACX_site4128]	8.27
TTTTTTTTTATGTGCACACAAAAGATGCTTATATTT [CACACA_site2348]	11.2
AATTTAATATAATGCACACATAAAACAAAAACAAAA [CACACA_site529]	10.5
ACACATAAATGAATAAATAAATAAATATAAATATAA [CACACA_negctrl_site1784]	6.21
ATGTATGTGTATATATGTACATAATATATATCTTTT [XGTACX_site8666]	6.6
TATATATATATATATGCACACATTTATACAATTTTA [CACACA_site2986]	10.2
TTACATACAATTGGTGTGCACATATATATATATATA	10.3
GTGAAATATGCAAACACACACGAGAAAAATGTATAT [CACACA_site7488]	6.99
CTTATGTGCATACCTACACACTTACAGATATATATA [CACACA_site5622]	9.61
TATGTATGTATTAATGCGCACACAAAAAATAACAAT [CACACA_site8551]	7.73
CACTTAAAAAAAATACGTACACATATATATATATAT [XGTACX_site2054]	9.39
ATGTCTAATTTTGATGCACACTTTTGTGCAATTAAA [CACACA_site5589]	11
ATGTTCATTATATGCACACATATATATAAATGTAAT [CACACA_site2908]	10.2
CATTTTTTTTTATAAATACACACGTACGGGTGCATA [CACACA_site1569]	7.38
TTTTCATTTTTCTTTACACACATATATTTATTTATA [CACACA_site7119]	7.15
ATAATAATATTATTTTGTACATATGTGCTTATTTAT [XGTACX_site5540]	7.11
TACCAAAAAAAAAAAAATAAAAATAAAAAAAAAAAT [CACACA_negctrl_site1714]	6.27
TTTTTTTTTTTTTTGGTGCGATCTTTTAAATGATCC	6.48

Sequence	gcPBM binding intensity (ln)
AAAGTTTTTATAAAAAAAAAAATAAATACCATATAT [XGTACX_negctrl_site113]	6.5
TATGAATATTGCATGTGTACCTATTATCCTTTTAAA [XGTACX_site4311]	6.95
TTCTATTTTATATGTGCACACATATACACCCACAAA [CACACA_site1130]	10.9
GTTAACAAATAATGCACACAAATGGATAAAATTATA [CACACA_site3725]	9.97
AATATTTTAAATATTGCATGCAATGAAAAATGTAAA [TGCATGCA_site139]	7.73
ATATCGTTATTTTTATGTACTAAAATATTTAATTAT [XGTACX_site3516]	7.03
TATTTTATATAAAGGTGTACTTATACAAAAATATAT [XGTACX_site7435]	6.52
TCTAGGAAAAATTATAGTACACAAAAATATATATAT [XGTACX_site4136]	7.95
TTTATTTTATCATTTGCACACGCACCCAGACATAAA [CACACA_site4347]	10.6
TCGTATATGGATTTTGCACACAATTTTAATTTAAAT [CACACA_site4635]	10.7
CATATAGTAATATATACACACACTTGTCTTGTAAAA [CACACA_site8238]	6.54
TTATCACATTATTGCACACACATAAAGAAAAAAATA [CACACA_site2841]	9.63
CAGTTTACTAATATTGCACACGAATATGAAAAAGAG [CACACA_site8941]	9.89
GATCAAAATTATAGAAGTACTTTATATAAATAAAAT [XGTACX_site8161]	6.41
ACATTGCACCCGTGCACACATAGAAAAATAATTCTT [CACACA_site409]	10.3
TAACTTAATATTAATGCACACAATTTATATATATAT [CACACA_site3903]	10.4
CAAATATATATGTTCACACATATAATTATTGTGAAA [CACACA_site4190]	6.4
AAATAATAAATTATAACACACATATATATATATATA [CACACA_site4045]	9.33
TGTAGTTTGTCCCATGCATGTTCCATTAAAATATAT [TGCATGCA_site854]	7.57

Sequence	gcPBM binding intensity (ln)
ATTAAAAAAAAAAAAAAAAAAAAAAAAAAAAAAAAA [CACACA_negctrl_site1060]	6.3
ATATATGTATGTTAGACACACATATTATAATATGTT [CACACA_site116]	6.5
ATGCATATGTTTATTGCACACACCAAAAAGAAAACA [CACACA_site403]	9.25
ATATATAGAATGTGTACACACATATGTATTTATATA [CACACA_site810]	6.7
TCTTTTAACACATGTGATATTATTTAATAACAATAA [CACACA_negctrl_site339]	6.51
TTTTTTTTCTATGTGGTGCACATTATTTTTTTTTTT	9.27
TAATTTCTTATGTAGTGTACAAATAATATATGATAT [XGTACX_site597]	6.39
ATTTTATTTAAATACACACACATATATATATTATAT [CACACA_site4607]	7.14
TATTTAAATGGATGCACACATGCATTAAATAAAATA [CACACA_site3433]	8.59
ACAAAAAAATAAGGTGCACACAAAAAAAAAAAAAAA [CACACA_site8171]	9.22
TTAATATGTTTAACCATTTTACATAAATTGATTTGT [CACACA_negctrl_site1100]	6.3
TTTTCAATATATATTTGTACTTTATTTTATGATATT [GTGCAC_negctrl_site732]	6.71
TCAATTAGACGAAAATGTACATATGTATATATTTTT [XGTACX_site5027]	6.25
AAATATTTTTTAATGTGTACATAGAACATATATATA [XGTACX_site3136]	6.59
ATCATTTGCATACGCACACACACATAAAAAGAAAAA [CACACA_site355]	8.44
TTTATAGTTTTTAATAGTACACATATTTTTAAGTAT [XGTACX_site5498]	6.38
TGTATTATATATACACAAATATTTATGTGTGTGTTT [XGTACX_negctrl_site475]	6.71
AAAAAATATACATATACACACATATGTATATATAAT [CACACA_site8676]	6.34
TTTTTGTTACCTATTGTGCACTTCATATAAATTAAA	10.9

— the supplement of paper PMC11417369
